The list is not random: actives were taken first. Their share in the collection is about 1.6%.
sEH act: soluble epoxide hydrolase (human) activation | P34913 | purified human sEH enzymatic activity, activator screen | activation, % at 2 µM | 0.04% of 91,000 active | AID 717; in the data active means activation above about 37%
Plk1 PBD FP: Plk1 (human) PBD binding inhibition | P53350 | Plk1 PBD phosphopeptide binding, fluorescence polarization | inhibition, %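 (tested at about 20 µM)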 | 0.13% of 97,000 active; in the data active means inhibition above about 34%, passing the limit was not always enough
Target sequence (P53350 whole entry, looked up): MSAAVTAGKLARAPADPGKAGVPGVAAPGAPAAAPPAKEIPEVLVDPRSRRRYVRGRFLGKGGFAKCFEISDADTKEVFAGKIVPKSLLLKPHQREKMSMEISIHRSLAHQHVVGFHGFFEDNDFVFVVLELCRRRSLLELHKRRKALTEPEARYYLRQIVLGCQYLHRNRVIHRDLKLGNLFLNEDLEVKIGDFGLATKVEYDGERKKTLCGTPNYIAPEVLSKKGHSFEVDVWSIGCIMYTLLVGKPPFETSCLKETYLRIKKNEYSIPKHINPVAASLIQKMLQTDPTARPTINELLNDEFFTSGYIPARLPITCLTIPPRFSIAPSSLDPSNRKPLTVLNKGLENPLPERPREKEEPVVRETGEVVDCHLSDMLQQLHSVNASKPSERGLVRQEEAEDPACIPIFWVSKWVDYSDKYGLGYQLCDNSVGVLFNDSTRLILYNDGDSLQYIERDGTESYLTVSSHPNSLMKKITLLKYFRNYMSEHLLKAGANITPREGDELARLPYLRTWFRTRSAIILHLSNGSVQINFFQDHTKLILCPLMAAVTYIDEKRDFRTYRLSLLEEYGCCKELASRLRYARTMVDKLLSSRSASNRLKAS
PLK1 inh: inhibitors of human PLK1 kinase; recombinant PLK1 kinase, TR-FRET peptide phosphorylation; 0.53% of 97,000 active; P53350; inhibition, % at 10 µM;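 active means inhibition of 50% or more in the single-concentration screen; inactive means inhibition below 50%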;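 further: 0% = DMSO max control and 100% = H-89 dihydrochloride min control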
PTK2B oligo ant: antagonists of human Pyk2 oligomerization. AID 1347419. Q293 cells, Pyk2 FERM NanoBiT luminescence; active compounds read low. 0.83% of 99,000 active. z-score (the deposit names both 25 µM and 10 µM);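 active means Z-score of -3 or lower, scaled per plate to the spread of control and sample wells; inactive means z-score above -3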;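 further: negative z-score means lost luminescence so less FERM oligomerization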
sEH inh: inhibitors of human soluble epoxide hydrolase; P34913; recombinant human sEH enzymatic activity assay; inhibition, % at 2 µM; 0.34% of 91,000 active; AID 707; in the data active means inhibition above about 80%
* hit, by the source's call.

What do the screens show for `O=C(Nc1ccc2c(c1)CCC2)C1CCN(c2c3c(nc4ncnn24)CCC3)CC1`?
sEH act: -77.0; Plk1 PBD FP: -11.7; PLK1 inh: -5.4; PTK2B oligo ant: 1.14; sEH inh: 76.7

What do the screens show for `COc1ccc(CN(Cc2cccnc2)S(=O)(=O)c2ccc(-n3cnnn3)c(C)c2)cc1OC`?
sEH act: 0.8; Plk1 PBD FP: 17.9; PLK1 inh: -17.1; PTK2B oligo ant: -0.05; sEH inh: -1.8

How did CN1CCN(C(c2ccc(F)cc2)c2nnnn2Cc2cccs2)CC1 (stereo unspecified) do in these assays?
PTK2B oligo ant: -0.22

How did CCn1c(=O)cc(OCC(=O)Nc2ccc(C)cn2)c2ccccc21 do in these assays?
Plk1 PBD FP: -25.9; PLK1 inh: 5.8; PTK2B oligo ant: -0.46

How did COC(=O)c1sccc1-c1ccc(/C=N/OC(=O)c2ccccc2)o1 do in these assays?
sEH act: 5.2; Plk1 PBD FP: -13.8; PLK1 inh: 14.5; PTK2B oligo ant: -0.94; sEH inh: -8.2

Results for CCN(CC)c1ccc(-c2nn3c(-c4ccccc4OC)nnc3s2)cc1 ?
sEH act: 20.4; Plk1 PBD FP: 13.8; PLK1 inh: -19.0; PTK2B oligo ant: -4*; sEH inh: -22.9

Results for COc1cc(Br)c(C(C)NC(=O)c2ccc(C)cc2)cc1OC (stereo unspecified) ?
sEH act: 13.1; Plk1 PBD FP: 16.1; PLK1 inh: -18.1; PTK2B oligo ant: -0.99; sEH inh: -10.2

How did Cc1cccc(-c2nc(CS(=O)CC(=O)N3CCN(C)CC3)c(C)o2)c1 (stereo unspecified) do in these assays?
Plk1 PBD FP: -3.8; PLK1 inh: 56.9*

What do the screens show for `COCCN1CN=C(Nc2nc3ccccc3s2)NC1`?
sEH act: -5.9; Plk1 PBD FP: -9.9; PLK1 inh: -3.4; PTK2B oligo ant: 2.42; sEH inh: 7.4

Results for Cc1ccc(-c2cc(C(F)F)nc(NCc3cccnc3)n2)cc1 ?
sEH act: 2.3; Plk1 PBD FP: -6.6; PLK1 inh: -0.7; PTK2B oligo ant: -3.62*; sEH inh: -4.3

Results for Nc1c(S(=O)(=O)c2cccs2)c2nc3ccccc3nc2n1/N=C/c1cccc(O)c1 ?
sEH act: 8.6; Plk1 PBD FP: 14.2; PLK1 inh: -8.2; PTK2B oligo ant: -3.25*; sEH inh: -6.4

Results for O=c1cc(-c2ccccc2)[nH]c2ccccc12 ?
sEH act: -0.3; Plk1 PBD FP: 1.1; PLK1 inh: -7.5; PTK2B oligo ant: 1.36; sEH inh: -1.1

What do the screens show for `CC1(C)Cc2c(C#N)c(NCc3ccco3)nc(-c3ccco3)c2CO1`?
PTK2B oligo ant: -0.06

What do the screens show for `CN(C(=O)c1cnc(N2CCN(c3ncccn3)CC2)c2ccccc12)c1ccc(Cl)cc1`?
sEH act: -0.6; Plk1 PBD FP: -13.7; PLK1 inh: 6.2; PTK2B oligo ant: -2.6; sEH inh: 0.6

What do the screens show for `CCN(Cc1ccccc1)S(=O)(=O)c1ccc(C(=O)Nc2nnc(-c3ccccc3OC)o2)cc1`?
sEH act: -1.6; Plk1 PBD FP: -4.5; PLK1 inh: -8.8; PTK2B oligo ant: -3.91*; sEH inh: 2.1

What do the screens show for `CC(C)(C)Nc1nc2nonc2nc1NC(C)(C)C`?
sEH act: 14.0; Plk1 PBD FP: 0.1; PLK1 inh: -5.1; PTK2B oligo ant: -1.72; sEH inh: -13.7

Results for Cc1ccc2c(n1)CC(C)(C)CC2=O ?
sEH act: -2.9; Plk1 PBD FP: -7.3; PLK1 inh: -14.9; PTK2B oligo ant: 1.25; sEH inh: 3.6

Results for NNC(=O)CN1C(c2ccc(Cl)cc2)=Nc2ccc(Br)cc2C1c1ccccc1 (stereo unspecified) ?
sEH act: -8.3; Plk1 PBD FP: 5.7; PLK1 inh: 0.2; PTK2B oligo ant: -3.35*; sEH inh: 8.9

Results for Cc1ccc(-c2nc(C3CCCN(S(=O)(=O)c4ccc(C)cc4)C3)no2)cc1 (stereo unspecified) ?
Plk1 PBD FP: -27.9; PLK1 inh: 67.0*

Results for COc1ccc(-c2cc(C#N)nc(N3CCNCC3)n2)cc1 ?
sEH act: -13.0; Plk1 PBD FP: 2.2; PLK1 inh: 54.7*; PTK2B oligo ant: 0.78; sEH inh: 10.4

What do the screens show for `CCOC(=O)C1=C(C)NC2=C(C1c1ccc([N+](=O)[O-])cc1)S(=O)(=O)c1ccccc12` (stereo unspecified)?
sEH act: -1.9; Plk1 PBD FP: 3.7; PLK1 inh: -7.1; PTK2B oligo ant: -3.05*; sEH inh: 3.1

How did CCOC(=O)CSc1ccc(S(=O)(=O)N(C)C2CCCCC2)cc1[N+](=O)[O-] do in these assays?
sEH act: 5.1; Plk1 PBD FP: -8.6; PLK1 inh: -0.3; PTK2B oligo ant: 3.17; sEH inh: -8.1

Results for CNC(=O)CC(C(=O)O)c1ccc(OC(C)C)cc1 (stereo unspecified) ?
sEH act: -0.5; Plk1 PBD FP: 2.7; PLK1 inh: -10.4; PTK2B oligo ant: 1.87; sEH inh: 2.0

What do the screens show for `OC(COc1c(Cl)cc(Cl)cc1Cl)CN1CCCCC1` (stereo unspecified)?
sEH act: -7.6; Plk1 PBD FP: -0.6; PLK1 inh: 54.2*; PTK2B oligo ant: -0.34; sEH inh: 9.2

Results for CCCCNC(=O)c1ccc(NC(=O)C2CCCO2)cc1 (stereo unspecified) ?
PTK2B oligo ant: 0.13

Results for C/C(N)=C(/C#N)C(=O)CN1CCCCC1 ?
sEH act: -3.0; Plk1 PBD FP: 18.7; PLK1 inh: -10.4; PTK2B oligo ant: 1.55; sEH inh: 3.5

Results for CCCc1cc(=O)n2[nH]c(C)c(-c3ccccc3)c2n1 ?
PTK2B oligo ant: 1.4

How did O=S(=O)(c1ccccc1Cl)N1CCC(O)(c2ccc3c(c2)OCO3)CC1 do in these assays?
sEH act: -5.5; Plk1 PBD FP: 18.1; PLK1 inh: -5.2; PTK2B oligo ant: -1.86; sEH inh: 6.9

Results for Cc1oc2cc(O)cc(C)c2c(=O)c1-c1cnn(-c2ccccc2)c1 ?
sEH act: 3.3; Plk1 PBD FP: -5.7; PLK1 inh: -2.1; PTK2B oligo ant: -3.78*; sEH inh: -4.0

Results for NS(=O)(=O)c1ccc(NC(=O)Cn2ncc3c2-c2ccccc2OC3)cc1 ?
Plk1 PBD FP: -1.8; PLK1 inh: -0.3

How did CC1CCc2cc(F)ccc2N1C(=O)CSc1nnc2c(n1)[nH]c1ccc(F)cc12 (stereo unspecified) do in these assays?
sEH act: 9.9; Plk1 PBD FP: 23.7; PLK1 inh: -14.2; PTK2B oligo ant: -2.32; sEH inh: -7.7

What do the screens show for `COc1ccc(NC(=O)COC(=O)c2c3c(nc4ccccc24)CCCC3)cc1Cl`?
sEH act: -28.7; Plk1 PBD FP: -30.9; PLK1 inh: -5.6; PTK2B oligo ant: -4.62*; sEH inh: 27.2

Results for O=C(C1CC1)N1CCc2cc(S(=O)(=O)N3CCOCC3)ccc21 ?
Plk1 PBD FP: 15.8; PLK1 inh: 68.6*; PTK2B oligo ant: 1.27

How did CCN(C(=O)c1cnc(N2CCN(c3ncccn3)CC2)c2ccccc12)c1cccc(Cl)c1 do in these assays?
sEH act: 7.5; Plk1 PBD FP: -17.5; PLK1 inh: -15.7; PTK2B oligo ant: -3.3*; sEH inh: -5.8

What do the screens show for `CC(CN1CCCC(C(N)=O)C1)c1ccccc1` (stereo unspecified)?
sEH act: -3.7; Plk1 PBD FP: 11.5; PLK1 inh: -0.4; PTK2B oligo ant: 0.14; sEH inh: 1.8

Assay outcomes: PubChem BioAssay, several laboratories
